BAZ2B inh – inhibitors of human BAZ2B bromodomain. AlphaScreen BAZ2B-H3K14Ac peptide displacement. Potency, µM (titrated, usually from 114 µM), for the others: at the top dose activity change, negative = inhibition, hits mostly inhibitors. 360,000 compounds, 4.4% hits. Q9UIF8. AID 504333; also: % is scaled to controls: 0 for no effect and ±100 for the full control effect; nearly all actives have a fitted effect of over 60% in size
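Protein-peptide AlphaScreen: BAZ2B 50 nM, b-H3K14Ac 50 nM, 1x PBS pH 7.4 + 0.01% Tween-20. Preincubation 30 min RT; cpd 30 min RT (top 110 uM); beads 20 min RT, light-protected.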
G9a block – inhibitors of human histone lysine methyltransferase G9a. Q96KQ7. G9a H3K9 monomethylation, AlphaScreen, 2 h. Potency, µM (series often up to 102 µM), for inactives: top-dose activity, negative = inhibition, actives largely listed as inhibitors. 350,000 compounds, 8.8% hits. AID 504332; also: % is scaled to controls: 0 for no effect and ±100 for the full control effect; nearly all actives have a fitted effect of over 75% in size
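Using a bead-based AlphaScreen, monomethylated H3K9 product from 2 h room-temperature reactions (G9a 20 nM, peptide 500 nM, SAM 20 uM) was detected with 0.5 ug/mL rabbit anti-H3K9me1 antibody.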
JMJD2A Tudor inh – JMJD2A Tudor domain (human) inhibition | Potency, µM (highest dose often 114 µM), for the others: top-dose activity change, negative = inhibition, most hits filed as inhibitors | AlphaScreen JMJD2A-Tudor / H3K4me3 peptide binding | O75164 | 390,000 compounds, 4.4% hits; also: % is scaled to controls: 0 for no effect and ±100 for the full control effect; nearly all actives have a fitted effect of over 50% in size
Target sequence (O75164 whole entry, looked up, the tested form may be a part): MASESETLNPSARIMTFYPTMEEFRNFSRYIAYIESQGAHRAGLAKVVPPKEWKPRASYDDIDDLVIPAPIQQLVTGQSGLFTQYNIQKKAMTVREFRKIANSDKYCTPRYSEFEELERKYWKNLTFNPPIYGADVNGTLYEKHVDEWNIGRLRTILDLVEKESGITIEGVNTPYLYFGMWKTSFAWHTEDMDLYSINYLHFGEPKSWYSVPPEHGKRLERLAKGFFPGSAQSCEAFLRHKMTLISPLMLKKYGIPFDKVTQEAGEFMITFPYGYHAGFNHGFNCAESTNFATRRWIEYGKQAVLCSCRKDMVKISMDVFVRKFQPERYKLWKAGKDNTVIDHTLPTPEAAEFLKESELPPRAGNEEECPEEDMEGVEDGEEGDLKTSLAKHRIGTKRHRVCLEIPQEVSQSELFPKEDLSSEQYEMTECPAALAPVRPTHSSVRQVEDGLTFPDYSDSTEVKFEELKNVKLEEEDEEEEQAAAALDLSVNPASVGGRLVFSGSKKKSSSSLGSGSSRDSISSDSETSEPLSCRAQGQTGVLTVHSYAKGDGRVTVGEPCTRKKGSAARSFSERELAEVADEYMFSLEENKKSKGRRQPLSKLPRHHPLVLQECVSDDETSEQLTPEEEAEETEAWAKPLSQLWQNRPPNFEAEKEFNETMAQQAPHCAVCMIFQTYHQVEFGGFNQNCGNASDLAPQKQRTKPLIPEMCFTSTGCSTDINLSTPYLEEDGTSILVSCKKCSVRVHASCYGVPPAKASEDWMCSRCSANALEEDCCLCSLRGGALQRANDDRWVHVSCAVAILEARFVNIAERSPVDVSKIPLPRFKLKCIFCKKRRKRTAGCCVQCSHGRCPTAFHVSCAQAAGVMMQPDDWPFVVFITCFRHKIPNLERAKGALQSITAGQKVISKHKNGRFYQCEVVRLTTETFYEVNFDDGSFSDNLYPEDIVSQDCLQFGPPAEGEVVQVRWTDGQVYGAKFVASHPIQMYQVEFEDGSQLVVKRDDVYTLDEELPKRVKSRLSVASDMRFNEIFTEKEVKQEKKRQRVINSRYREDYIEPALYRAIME
HP1b binding inh – blocks HP1-beta chromodomain binding to methylated histone tails. P83916. AlphaScreen HP1-beta / biotin-H3K9me3 peptide binding. Potency, µM (doses to about 114 µM), inactives show at the highest dose activity change, negative = inhibition, actives largely listed as inhibitors. 390,000 compounds, 0.56% hits. AID 540317; also: nearly all actives have a fitted effect of over 70% in size
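HP1-beta protein (50 nM final) preincubated 30 min at room temperature with biotinylated H3(1-18)K9me3 peptide (50 nM) in PBS pH 7.4, 0.01% Tween-20, then compound added for 30 min. AlphaScreen streptavidin donor/nickel chelate acceptor beads (10 ug/mL final), 30 min dark, luminescence read.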
GLS inh – glutaminase GLS (human) inhibition; GLS enzymatic activity, qHTS titration; Potency, µM (highest dose often 45.5 µM), without a hit: at the top dose activity change, negative = inhibition, hits mostly inhibitors; 410,000 compounds, 0.21% hits; O94925; AID 624170; also: % is scaled to controls: 0 for no effect and ±100 for the full control effect
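Two-point fluorescence kinetic (t0, 30 min RT) for hKGA; glutamate detected via glutamate oxidase–HRP–Amplex Red. Substrate: 1 mM L-glutamine solution; buffer 45 mM KH2PO4, pH 8.2.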
Active calls of the source: *; ? = inconclusive; . = not tested or not shown; [ ] = dose if it differs, or a comment. The list is not random: actives were taken first. Their share in the collection is about 10%. Calls follow the shape of the dose curve; as a rule, active = well fitted curve in the direction sought with a large enough effect; inconclusive = small, poorly fitted or top-dose-only effect, or another doubt; inactive = no such curve, though single readings can be large; an effect the other way counts as inactive or inconclusive. Potency is read from the fitted curve at half-maximal effect.

SMILES	BAZ2B inh	G9a block	JMJD2A Tudor inh	HP1b binding inh	GLS inh
COc1ccc(OCCOCCOc2ccc(C)cc2[N+](=O)[O-])cc1	9.4%	19.3%[59 µM]	-3.6%	40.1%	-1.3%
CCn1c(-c2cccc(Br)c2)n[nH]c1=S	16.1%	?	7.94µM*	0.3%	-5.5%
Cc1ccc2[nH]c3c(c2c1)CN(C(=O)CN1CCN(c2ccccc2F)CC1)CC3	-25.2%	31.6µM*	.	.	.
CCOc1ccc(S(=O)(=O)N(CC(=O)Nc2ccc3c(c2)OCO3)c2ccc(C)cc2)cc1	-19.5%	-44.9%[59 µM]	-30.1%	18.9%	-5.8%
O=C(NCCCN1CCCC1=O)c1ccc2c(=O)n(-c3ccc(F)cc3)c(=S)[nH]c2c1	-14.5%	31.6µM*	.	.	.
O=C(Nc1ccc(N2CCN(Cc3ccccc3)CC2)cc1)c1ccco1	-31.9%	79.4µM*	?	-15.5%	36.4%
CN(C)c1ccc(CNn2cnnc2SCc2ccc(F)cc2)cc1	44.7µM*	?	?	-5.5%	39.2%
c1ccc2c(Nc3nc4c(s3)CCCC4)cccc2c1	50.1µM*	8.3%[0.0925 µM]	-28.3%[57.1 µM]	?	3.1%
O=C(N/N=C/c1ccccn1)c1ccc([N+](=O)[O-])cc1	-37.8%	-32.5%	-17.0%	28.8%	3.9%
CC(C)NC(=O)N(C)C[C@@H]1Oc2ccc(NC(=O)Nc3ccc(C(F)(F)F)cc3)cc2CC(=O)N([C@H](C)CO)C[C@@H]1C	.	.	-15.1%	43.9%	2.6%
O=C(O)c1ccc(Nc2nc(-c3cc4ccccc4oc3=O)cs2)cc1O	28.2µM*	39.8µM*	31.6µM*	31.6µM*	-4.3%
COc1cc(N)c(Cl)cc1C(=O)OCC(=O)c1cccs1	4.8%	?	-18.8%	3.5%	-9.7%
CC(C)CNC(=O)N[C@@H](CC(C)C)C(=O)O	0.2%	-30.8%	-8.8%[11.4 µM]	16.0%	-7.7%
O=c1c2cccnc2[nH]c(=S)n1CCCN1CCN(c2ccccc2F)CC1	5.4%	24.7%[2.33 µM]	-16.4%	32.1%	2.3%
CCOc1ccc(C(=O)CCC(=O)N(CC)CC(=O)NCc2cccs2)cc1	5.3%	-1.6%[12.7 µM]	-17.2%	5.3%	7.3%
CCN1CC2=C(OC(N)=C(C#N)C2c2cccs2)/C(=C/c2cccs2)C1 (stereo not given)	31.6µM*	?	?	-21.6%	5.7%
COC(=O)c1ccc(CSc2nnc3n(Cc4ccccc4OC)c(=O)c4ccccc4n23)o1	-31.6%	44.7µM*	-22.6%	10.3%	0.0%
COc1ccc(/C=C/C(=O)NCCCN2CCCCCC2)cc1	-26.4%	50.1µM*	?	12.5%	-4.1%
O=C(O)Cn1ccc2ccccc21	-14.9%	23.0%[12.7 µM]	-16.4%	32.5%	-10.0%
CN(C)c1ccc(CN(Cc2ccco2)C(=O)c2ccc(F)cc2)cc1	35.5µM*	12.6µM*	44.7µM*	?	9.2%
CCn1c(CSCc2ccc(C)cc2)n[nH]c1=S	?	.	31.6µM*	2.8%	-12.9%
O=C1NC(=Nc2ccccc2)S/C1=C\c1ccccc1	-31.9%	-1.9%[0.501 µM]	-16.4%	48.0%	-6.5%
CCCCCC(=O)NNC(=S)NC(=O)c1ccccc1[N+](=O)[O-]	-29.0%	-41.6%	-13.4%	21.1%	11.8%
CCOc1c(OC)cccc1C1CC(=O)Nc2cc3c(cc21)OCCO3 (stereo not given)	-20.8%	-38.4%[59 µM]	-29.0%	24.1%	0.3%
CCN1CCOC(=O)C1CC(=O)Nc1ccc(C(C)=O)cc1 (stereo not given)	?	3.16µM*	-2.6%	12.3%	0.2%
SMILES	BAZ2B inh	G9a block	JMJD2A Tudor inh	HP1b binding inh	GLS inh
O=C(NCCS(=O)(=O)NC1CCCC1)c1ccccc1	10.6%	-39.7%	-11.1%	16.6%	0.6%
O=C(CSc1ccccc1)Nc1ccccc1C(=O)O	-0.9%	-1.5%[59 µM]	-6.3%	21.2%	10.3%
CCN(CC)c1ccc(NC(=O)CN2CCN(c3ccc(F)cc3)CC2)cc1	?	8.91µM*	?	-16.9%	52.3%
CC(C)(C)c1ccc(OC(=O)Nc2ccc(O)c(C(=O)O)c2)cc1	?	?	-29.0%	17.3%	13.0%
COc1ccc(CC(=O)Nc2cc(NC(=O)Cc3ccc(OC)c(OC)c3)cc(C(=O)O)c2)cc1OC	?	.	-17.5%	16.6%	-13.9%
O=C(O)/C=C/C(=O)Nc1ccc(-n2ccc(C(F)(F)F)n2)cc1	-2.4%	44.7µM*	-16.9%	31.4%	2.6%
O=[N+]([O-])c1cccc(/C=N/N2CCN(c3ccccn3)CC2)c1	-37.7%	31.6µM*	-21.6%	?	6.2%
COc1ccc(C2NC(=O)c3ccccc3N2)c(OC)c1OC (stereo not given)	.	.	.	.	4.7%
C/C(=N\n1c(C)nc2ccccc2c1=O)c1ccc(N)cc1	.	.	-10.7%	29.7%	-8.2%
CC(=O)Nc1ccc(NC(=O)C(C)Sc2n[nH]c(-c3ccc(C)cc3)n2)cc1 (stereo not given)	10.1%	39.8µM*	-24.1%	-2.7%	2.7%
COc1ccccc1NC(=O)c1ccc(NC(=O)CNC(=O)c2ccc(OC)c(OC)c2)cc1	-1.9%	20.6%	-15.1%	19.4%	-10.8%
Cc1c(N(C(=O)c2cnccn2)C2(C(=O)NC3CCCC3)CCCCC2)c(=O)n(-c2ccccc2)n1C	-6.4%	?	4.1%	38.3%	5.3%
CC(C)[C@H](N)C(=O)NC[C@H]1O[C@@H](n2cnc3c(N)ncnc32)[C@H](O)[C@@H]1O	.	.	0.0%	31.2%	-1.4%
COCCN(C(=O)CSc1nc(-c2ccccc2)cn1N)c1c(N)n(Cc2ccccc2)c(=O)[nH]c1=O	-2.3%	8.91µM*	-24.1%	33.2%	13.1%
COc1cc(C(=O)N2CCN(C(=O)c3cccc4ccccc34)CC2)cc(OC)c1OC	-12.0%	16.7%	-18.0%	-4.0%	13.8%
O=C(/C=C/c1ccc(F)cc1)N1CC[C@@]2(O)CCCC[C@H]2C1	-2.2%	25.8%[59 µM]	-13.1%	50.3%	-2.8%
COCCNC(=O)C(c1ccc(C)o1)N(CC1CCCO1)C(=O)Cn1nnc2ccccc21 (stereo not given)	-9.4%	50.1µM*	-21.9%	66.9%	4.1%
CN1C(=S)N(c2cccnc2)C(=O)/C1=C\c1ccc(N(C)C)cc1	11.2µM*	?	?	-28.7%	13.7%
O=C(NCc1ccccn1)Nc1cc(Cl)ccc1Cl	-6.6%	46.1%	-7.6%	46.1%	-2.6%
CCOc1ccc(/C(O)=C2/C(=O)C(=O)N(c3nc(C)c(C)s3)C2c2ccco2)cc1 (stereo not given)	-36.6%	44.7µM*	?	5.6%	6.6%
Cc1cccc(NC(=O)c2nc(-c3ccccc3)n(-c3ccccc3)n2)c1C	-8.7%	20.2%[12.7 µM]	-16.2%	25.9%	9.0%

High-throughput results deposited in PubChem by National Center for Advancing Translational Sciences (NCATS).
